The values below come from PubChem BioAssay.

Values without a mark were called inactive. For some of these results: Potency and affinity values are given separately. The source made the active and inactive calls. Unless noted, the rule behind the calls is not given here.

Test [1] can be described thus: antimalarial activity against Dd2 strain (AID 2302;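 active = growth inhibition above 50% at the single 2 µM test dose, taken to imply half-maximal potency below 2 µM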;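 note: 0% = DMSO untreated growth and 100% = chloroquine plus artemisinin killed control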). To be noted: P. falciparum Dd2 in RBCs, LDH growth readout, 72 h; at 2 µM; hits give high values.
Test [2] can be described thus: HepG2 cytotoxicity, primary screen, cytotoxicity control for P. falciparum antimalarial project, cell-based, ATP luminescence (AID 2303;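 active = inhibition above 50%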;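 note: 0% = DMSO wells and 100% = digitonin-killed cells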). Conditions: HepG2 viability, 24-48 h, at 10 µM, hits give high values.
For test [3], the target named is L-lactate dehydrogenase (Plasmodium falciparum (isolate CDC / Honduras)) (UniProt Q27743). Kind of test: PfLDH activity inhibition – cell lysate, 3D7 strain, counter-screen for P. falciparum growth inhibition project (AID 2304).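 Note: 0% = vehicle and 100% = reference inhibitor.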 To be noted: P. falciparum 3D7 crude extract, LDH APAD/NBT absorbance; at 2 µM; hits give high values. (A counterscreen serves to expose hits that act by an unwanted route or on another target.)

Test [4] can be described thus: inhibition of 3D7 malaria parasite growth – strain 3D7 (AID 2306).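 Note: 0% = DMSO wells and 100% = chloroquine plus artemisinin control wells.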 Conditions: P. falciparum 3D7 erythrocytic growth, LDH absorbance, 72 h; at 2 µM; hits give high values.
In test [5] the target is Calcium-dependent protein kinase 1 (Plasmodium falciparum (isolate 3D7)) (UniProt P62344). Description: PfCDPK1 kinase inhibitors, biochemical, TCAMS library (AID 1159585; cut-off not given, nearly all actives have IC50 up to about 0.98 µM;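 note: inhibitors leave more ATP so luminescence rises with inhibition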). To be noted: recombinant PfCDPK1, Kinase-Glo ATP depletion luminescence. (In general: Kinase-Glo measures the ATP left after a reaction by luminescence.)
Test [6] deals with Plasmodium falciparum protein kinase 6 (PK6, PF3D7_1337100) (UniProt Q8IDW1). Kind of test: PfPK6 kinase inhibitors, biochemical, TCAMS library (AID 1159586). Conditions: recombinant PfPK6, Kinase-Glo ATP depletion luminescence.
In test [7] the target is Protein kinase 7 (PK7), Plasmodium falciparum 3D7 (PF3D7_0213400) (UniProt Q7YTF7). Description: inhibition of Plasmodium PK7 catalytic activity – biochemical, TCAMS antimalarial set, Kinase-Glo luminescence (AID 1159587). To be noted: recombinant PfPK7, Kinase-Glo ATP depletion luminescence.
Test [8] deals with Calcium-dependent protein kinase 4 (Plasmodium falciparum (isolate 3D7)) (UniProt Q8IBS5). Description: PfCDPK4 kinase inhibitors, biochemical, TCAMS library (AID 1159588; cut-off not given, nearly all actives have IC50 up to about 0.91 µM). Conditions: recombinant PfCDPK4, Kinase-Glo ATP depletion luminescence.
Sequence of Calcium-dependent protein kinase 4 (Plasmodium falciparum (isolate 3D7)) (Q8IBS5 whole entry, looked up): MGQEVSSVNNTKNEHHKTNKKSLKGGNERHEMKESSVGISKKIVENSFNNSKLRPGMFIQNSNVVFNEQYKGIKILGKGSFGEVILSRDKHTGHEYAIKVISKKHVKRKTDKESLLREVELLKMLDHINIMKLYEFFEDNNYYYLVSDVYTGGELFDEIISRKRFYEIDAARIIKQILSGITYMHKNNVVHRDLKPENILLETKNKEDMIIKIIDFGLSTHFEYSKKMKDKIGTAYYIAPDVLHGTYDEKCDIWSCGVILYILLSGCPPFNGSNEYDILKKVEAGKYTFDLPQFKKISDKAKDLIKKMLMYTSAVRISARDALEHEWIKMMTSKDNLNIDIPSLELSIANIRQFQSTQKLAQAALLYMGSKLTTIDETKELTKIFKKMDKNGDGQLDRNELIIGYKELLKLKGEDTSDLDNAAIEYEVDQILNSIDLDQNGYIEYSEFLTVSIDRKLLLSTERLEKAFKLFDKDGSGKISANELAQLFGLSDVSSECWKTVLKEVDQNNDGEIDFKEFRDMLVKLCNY

Sequence of Protein kinase 7 (PK7), Plasmodium falciparum 3D7 (PF3D7_0213400) (Q7YTF7 1-343): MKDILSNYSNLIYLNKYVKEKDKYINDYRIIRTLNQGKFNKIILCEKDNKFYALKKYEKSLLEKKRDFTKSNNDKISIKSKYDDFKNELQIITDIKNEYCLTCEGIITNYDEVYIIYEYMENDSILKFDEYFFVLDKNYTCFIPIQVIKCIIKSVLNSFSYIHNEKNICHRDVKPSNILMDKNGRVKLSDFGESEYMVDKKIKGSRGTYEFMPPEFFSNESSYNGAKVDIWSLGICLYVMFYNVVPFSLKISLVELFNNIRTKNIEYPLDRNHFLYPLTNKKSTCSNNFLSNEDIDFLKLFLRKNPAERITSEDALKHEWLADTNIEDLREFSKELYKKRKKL
Sequence of L-lactate dehydrogenase (Plasmodium falciparum (isolate CDC / Honduras)) (Q27743 whole entry, looked up): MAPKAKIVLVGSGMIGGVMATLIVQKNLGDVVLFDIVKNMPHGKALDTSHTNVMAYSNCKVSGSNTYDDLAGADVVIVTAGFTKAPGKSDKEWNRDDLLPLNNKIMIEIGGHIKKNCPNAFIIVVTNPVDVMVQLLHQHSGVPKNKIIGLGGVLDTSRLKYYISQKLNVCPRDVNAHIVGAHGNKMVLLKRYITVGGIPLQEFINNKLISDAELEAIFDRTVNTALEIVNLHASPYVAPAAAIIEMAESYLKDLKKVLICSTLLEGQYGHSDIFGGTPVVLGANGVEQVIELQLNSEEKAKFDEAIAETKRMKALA
Sequence of Calcium-dependent protein kinase 1 (Plasmodium falciparum (isolate 3D7)) (P62344 whole entry, looked up): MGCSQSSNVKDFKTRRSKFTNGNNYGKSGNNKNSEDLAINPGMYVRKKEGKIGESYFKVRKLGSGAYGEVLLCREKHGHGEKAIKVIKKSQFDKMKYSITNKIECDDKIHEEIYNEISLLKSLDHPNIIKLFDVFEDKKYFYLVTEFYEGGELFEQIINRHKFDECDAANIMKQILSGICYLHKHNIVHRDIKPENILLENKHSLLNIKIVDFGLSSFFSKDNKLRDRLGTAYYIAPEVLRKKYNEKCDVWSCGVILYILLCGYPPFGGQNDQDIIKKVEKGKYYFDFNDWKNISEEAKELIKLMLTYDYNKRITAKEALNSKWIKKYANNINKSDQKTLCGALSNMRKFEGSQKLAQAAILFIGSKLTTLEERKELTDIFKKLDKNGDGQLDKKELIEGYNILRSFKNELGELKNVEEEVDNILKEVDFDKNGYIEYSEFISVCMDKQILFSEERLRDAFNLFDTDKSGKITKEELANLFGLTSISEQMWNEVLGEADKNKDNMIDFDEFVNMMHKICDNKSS
Sequence of Plasmodium falciparum protein kinase 6 (PK6, PF3D7_1337100) (Q8IDW1 1-305): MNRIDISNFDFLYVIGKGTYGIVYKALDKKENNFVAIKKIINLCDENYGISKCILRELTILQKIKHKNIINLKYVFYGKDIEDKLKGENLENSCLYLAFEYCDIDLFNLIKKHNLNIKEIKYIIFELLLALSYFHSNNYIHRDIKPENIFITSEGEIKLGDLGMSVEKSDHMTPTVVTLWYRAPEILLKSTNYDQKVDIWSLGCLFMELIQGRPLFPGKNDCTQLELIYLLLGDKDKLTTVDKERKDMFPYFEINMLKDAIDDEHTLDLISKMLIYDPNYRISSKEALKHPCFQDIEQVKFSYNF

The inhibition is the relative decrease from the control value, in per cent. `CC(O)c1cccc(-c2ccc(Nc3ccnc4cc(-c5nccs5)ccc34)cc2)c1` (centres undefined): the growth inhibition in test [1] is 69% (active); in test [4], 91% (active). Besides, the inhibition was 31% in test [2] and -1% in test [3]. For the same compound, the outcome in test [5], in test [6], in test [7] and in test [8] was inactive.
As for `O=C(Nc1ccccc1)c1cccc(Nc2nccc(Nc3ccc(Oc4ccccc4)cc3)n2)c1`, the growth inhibition in test [1] was 11%; in test [4] it was 98% (active). Moreover, the figures for the inhibition in test [2] and in test [3] were 6% and -1%, respectively. Further, the outcome in test [5], in test [6], in test [7] and in test [8] was inactive.
Regarding `CC(C)C[C@H](NC(=O)c1ccc(OCCN2CCOCC2)cc1)C(=O)NC(/C=N/N1CCCC1=O)C(C)C` (some centres undefined), the growth inhibition is 81% (active) in test [1] and 90% (active) in test [4]. In addition, the results for the inhibition in test [2] and in test [3] were 3% and -2%, respectively. The outcome in test [5], in test [6], in test [7] and in test [8] was inactive.
As for `COc1cc(NC(=O)N2CCc3ccc(OCCN4CCCCC4)cc32)cc(C(F)(F)F)c1`, the figures for the growth inhibition in test [1] and in test [4] were 93% (active) and 101% (active), respectively. Moreover, the inhibition is 9% in test [2] and 6% in test [3]. Moreover, the outcome in test [5], in test [6], in test [7] and in test [8] was inactive.
As to `O=C(Nc1ccc(C(F)(F)F)cc1)N[C@H]1CCN(CCCCCNC(=O)[C@@H]2C[C@H]2c2ccc(Cl)c(Cl)c2)C1`, the growth inhibition in test [1] was -1%; in test [4], 96% (active). Besides, the inhibition in test [2] was 41%; in test [3], -2%. The result in test [5], in test [6], in test [7] and in test [8] was inactive.
In the case of `CCSc1ccccc1COc1c(C)nc(N)nc1N`, the growth inhibition in test [1] is 4%; in test [4], 93% (active). Further, the inhibition in test [2] is 54% (active); in test [3], 3%. Also, the outcome in test [5], in test [6], in test [7] and in test [8] was inactive.
As to `COc1cccc2cc(C(=O)N[C@@H](CC(C)C)C(=O)Nc3cc(F)ccc3Br)oc12`, the growth inhibition was 45% in test [1] and 87% (active) in test [4]. The inhibition is 7% in test [2] and -1% in test [3]. Besides, the result in test [5], in test [6], in test [7] and in test [8] was inactive.
For the compound `O=C(CCN1CCCCC1)Nc1ccc(Nc2nccc(NCC(O)c3ccccc3)n2)cc1` (centres undefined), the growth inhibition in test [1] is 60% (active); in test [4], 102% (active). For the same compound, the inhibition is 18% in test [2] and -1% in test [3]. Moreover, the outcome in test [5], in test [6], in test [7] and in test [8] was inactive.
